Records with an inconclusive call do not appear. Calls of active or inactive are those of the source. Unless noted, calls come from the whole dose curve; as a rule, active = well fitted curve in the direction sought with a large enough effect; inconclusive = small, poorly fitted or top-dose-only effect, or another doubt; inactive = no such curve, though single readings can be large; an effect the other way counts as inactive or inconclusive. Numbered stars: 1 amine (or outer) side, 2 acyl side, 3 side chain; on linkers, the order of the positions; unused ones are H or OH. Bridge positions count the residues as written; N and C are the ends. Square brackets hold non-standard residues; d marks the D form. Peptide text beside a SMILES is read from it. I, II: the chains in the order shown. Actinocin(9to1) = Cc1c2oc3c(C)ccc(C(=O)[*:1])c3nc-2c(C(=O)[*:2])c(N)c1=O; NMeV = CN[C@H](C(=O)O)C(C)C; Sar = CNCC(=O)O
What was measured:
[1] = qHTS Assay for Identification of Small Molecule Antagonists for NFkB Signaling Pathway (AID 895; active = well fitted inhibition curve with a large enough effect in the signal ratio, with a control signal flat, not every such curve was filed as active; the % refers to the signal ratio; note: potency is the fitted concentration of half-maximal effect)
Summary of the method: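 NFkB-bla ME-180 cervical carcinoma cells with beta-lactamase reporter under NFkB response element; compounds added, then TNF alpha at 10 pM final (EC50), 5 h at 37 C. LiveBLAzer substrate 2 h, room temperature; emission 460/530 nm at 405 nm excitation.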

[2] = molecular target: 3',5'-cyclic-AMP phosphodiesterase 4B (Homo sapiens) (UniProt Q07343); test: qHTS Assay for Inhibitors of PDE-IV (AID 607; active = well fitted activation curve with a large enough effect in the main read-out, with a control signal flat, not every such curve was filed as active)
Summary of the method: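 Cell-based read-out of cAMP via a modified cyclic nucleotide-gated channel and membrane potential dye (535/590 nm) in HEK293 cells expressing PDE4 endogenously. Compounds tested up to 22.9 uM final; 100 uM RO 20-1724 reference.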

[3] = Confirmation and Secondary Assay for Modulators of Hemoglobin Beta Chain Splicing at IVS2 654 locus (AID 910);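 note: per-well total GFP intensity by laser scanning cytometry after 2-day treatment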
Summary of the method: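 HeLa cells stably carrying EGFP interrupted by mutant beta-globin IVS2-654 intron (CMV-driven) were treated with compound for 2 days at 37C; corrected splicing was scored as total peak GFP intensity per well (488 nm excitation, 500-520 nm emission).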

[4] = Cellular Toxicity (caspase-3) SHSY5Y (AID 657);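 note: cells exposed to compound for 16 hours at 37 °C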; note: potency is the fitted concentration of half-maximal effect
Summary of the method: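 SH-SY5Y human neuroblastoma cells (1500/well) were treated with compounds for 16 h at 37 °C, then Caspase-Glo 3/7 luminescence was read after 1 h at room temperature. Data normalized to DMSO and 10 uM staurosporine; AC50 from Hill fits.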

[5] = Cellular Toxicity (caspase-3) BJ (AID 658);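 note: cells exposed to compound for 16 hours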
Summary of the method: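 Plated BJ cells (1000/well) rested 5 hr, received compound for 16 hr at 37 °C, then Caspase-Glo 3/7 reagent for 1 hr at room temperature before luminescence reading.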

[6] = Cellular Toxicity (caspase-3) MRC-5 (AID 659); settings: Potency: caspase-3 activation
Summary of the method: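 Apoptosis readout in MRC-5 cells: luciferase light generated after caspase 3/7 cleaves a peptide-aminoluciferin substrate, measured post 16 hr compound incubation at 37 °C.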

[7] = Cellular Toxicity (caspase-3) Mesangial (AID 660);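 note: combined caspase 3 and 7 activity read by Caspase-Glo luminescence; cells exposed to compound for 16 h before the caspase read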
Summary of the method: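 Caspase 3/7 activation measured by Caspase-Glo 3/7 luminescence (20 min, room temperature) following 16 h exposure of mesangial cells (1000/well); AC50 from Hill-equation fit, normalized to DMSO and 100 uM tamoxifen.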

[8] = Cellular Toxicity (caspase-3) SK-N-SH (AID 661);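 note: cells exposed to compound for 16 hours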; note: potency is the fitted concentration of half-maximal effect
Summary of the method: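 Caspase 3/7 activation was read by luminogenic substrate cleavage after 16 hour treatment of SK-N-SH cells. Signal was scaled between DMSO and 10 uM staurosporine, and concentration-response data were fitted with the Hill equation for AC50.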

[9] = Cellular Toxicity (caspase-3) H-4-II-E (AID 663); settings: Potency: caspase-3 activation; note: potency is the fitted concentration of half-maximal effect;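 for caspase-3 activation: cells exposed to compound for 16 hr before readout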
Summary of the method: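 Caspase 3/7 activation measured in H-4-II-E cells in complete culture medium after 16 hr treatment at 37 °C, using luciferase-coupled substrate readout; AC50 values come from Hill-equation fits of normalized concentration-response data.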

[10] = Cellular Toxicity (caspase-3) N2a (AID 665); settings: Potency: caspase-3 activation;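 note: compound exposure lasted 16 h at 37 °C before readout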; note: potency is the fitted concentration of half-maximal effect
Summary of the method: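 Caspase-3/7 activation measured as luminescence from Caspase-Glo reagent (1 h, room temperature) after 16 h compound exposure of mouse N2a cells. AC50 values from Hill-equation concentration-response, scaled between DMSO and 10 uM staurosporine.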

[11] = Cellular Toxicity (caspase-3) NIH 3T3 (AID 666);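 note: caspase signal read after 16 h compound exposure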; note: potency is the fitted concentration of half-maximal effect
Summary of the method: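 Caspase-Glo 3/7 luminescence reported caspase activation in 1000 NIH 3T3 cells/well after 16 h compound exposure at 37 C. DMSO set basal and 100 uM tamoxifen set 100% stimulation; concentration-response modeled with the Hill equation for AC50.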

[12] = Cellular Toxicity (caspase-3) Renal Proximal Tubule (AID 667);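 note: cells exposed to compound for 16 hours at 37 °C before detection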
Summary of the method: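 Primary rat proximal tubule cells, 1000/well, 5 h plating at 37 °C, then compound 16 h at 37 °C. Caspase-Glo 3/7 reagent, 1 h RT, luminescence. Normalized to DMSO (basal) and 10 uM staurosporine (100%); Hill-fit AC50.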

[13] = molecular target: Cytochrome P450 3A4 (Homo sapiens) (UniProt P08684); test: qHTS Assay for Inhibitors and Substrates of Cytochrome P450 3A4 (AID 884); note: potency is the fitted concentration of half-maximal effect; nearly all actives have a fitted effect of over 50% in size
Summary of the method: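 Luminescent readout of luciferin produced by CYP3A4 (20 nM) dealkylation of Luciferin-PPXE, 25 uM (its KM). NADPH-driven reaction ran 60 min at RT after 10 min compound preincubation; data scaled to 57 uM ketoconazole as 100% inhibition.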

[14] = molecular target: Cytochrome P450 3A4 (Homo sapiens) (UniProt P08684); test: qHTS Assay for Activators of Cytochrome P450 3A4 (AID 885); note: nearly all actives have a fitted effect of over 65% in size
Summary of the method: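 Luminescent readout of luciferin formed from 25 uM Luciferin-PPXE (KM level) by 20 nM CYP3A4 in 200 mM KPO4, with 60 min NADPH-driven reaction at room temperature after 10 min compound exposure. Ketoconazole (57 uM) defined 100% inhibition.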

[15] = Cellular Toxicity (caspase-3) Jurkat (AID 655);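 note: potency is the fitted concentration of half-maximal effect; cells exposed to compound for 16 h at 37 °C before reading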
Summary of the method: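 Jurkat cells (5000/well) in complete medium were treated with compounds for 16 hr at 37 °C, then Caspase-Glo 3/7 luminescence was read after 20 min at room temperature. Data normalized to DMSO (basal) and 100 uM tamoxifen (100%); AC50 from Hill fit.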

[16] = Cellular Toxicity (caspase-3) Hek293 (AID 664);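 note: cells exposed to compound for 16 h at 37 °C before readout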
Summary of the method: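 Concentration-response qHTS: caspase 3/7 activation measured by luminescent aminoluciferin substrate cleavage after 16 h compound exposure of Hek 293 cells. AC50 from Hill equation, with DMSO as basal and 100 uM tamoxifen as 100%.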

Measured: Potency

Sequence of Cytochrome P450 3A4 (Homo sapiens) (P08684 whole entry, looked up): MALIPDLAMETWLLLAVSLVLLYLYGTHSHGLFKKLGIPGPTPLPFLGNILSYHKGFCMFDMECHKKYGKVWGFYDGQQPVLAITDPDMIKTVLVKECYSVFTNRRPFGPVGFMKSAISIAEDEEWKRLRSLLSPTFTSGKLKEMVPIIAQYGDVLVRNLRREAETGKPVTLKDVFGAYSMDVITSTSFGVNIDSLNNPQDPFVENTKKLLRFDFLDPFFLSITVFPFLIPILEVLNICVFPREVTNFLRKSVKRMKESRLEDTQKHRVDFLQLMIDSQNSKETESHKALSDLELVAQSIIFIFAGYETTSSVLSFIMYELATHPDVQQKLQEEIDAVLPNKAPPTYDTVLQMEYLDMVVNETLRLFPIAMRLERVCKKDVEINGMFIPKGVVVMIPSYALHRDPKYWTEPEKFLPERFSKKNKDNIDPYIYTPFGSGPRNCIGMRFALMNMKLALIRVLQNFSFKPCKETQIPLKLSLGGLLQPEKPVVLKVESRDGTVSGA
Sequence of 3',5'-cyclic-AMP phosphodiesterase 4B (Homo sapiens) (Q07343 whole entry, looked up): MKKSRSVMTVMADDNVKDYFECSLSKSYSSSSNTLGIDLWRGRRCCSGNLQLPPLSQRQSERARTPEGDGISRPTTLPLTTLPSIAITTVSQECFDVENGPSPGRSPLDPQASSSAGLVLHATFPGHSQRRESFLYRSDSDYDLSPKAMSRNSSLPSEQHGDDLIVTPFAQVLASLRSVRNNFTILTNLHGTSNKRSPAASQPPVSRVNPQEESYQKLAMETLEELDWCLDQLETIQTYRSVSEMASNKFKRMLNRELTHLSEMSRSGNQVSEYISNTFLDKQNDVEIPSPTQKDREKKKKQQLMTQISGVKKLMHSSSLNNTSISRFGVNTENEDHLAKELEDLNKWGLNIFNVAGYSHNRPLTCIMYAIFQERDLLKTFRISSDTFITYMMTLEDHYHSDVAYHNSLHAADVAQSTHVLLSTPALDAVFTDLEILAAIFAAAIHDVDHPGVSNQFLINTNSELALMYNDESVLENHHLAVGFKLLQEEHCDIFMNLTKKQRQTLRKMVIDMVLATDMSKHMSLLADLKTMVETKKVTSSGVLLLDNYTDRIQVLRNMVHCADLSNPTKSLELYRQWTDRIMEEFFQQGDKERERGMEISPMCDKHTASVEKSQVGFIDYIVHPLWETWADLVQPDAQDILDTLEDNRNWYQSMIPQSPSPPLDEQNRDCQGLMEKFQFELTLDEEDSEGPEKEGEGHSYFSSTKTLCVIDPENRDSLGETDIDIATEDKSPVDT

N[C@@H](Cc1cnc[nH]1)C(=O)O
inactive: [1]

Oc1ccc(O)cc1
active: [1] 10 µM

CCCCOc1ccc(OCCCN2CCOCC2)cc1
inactive: [2] | [3]

CC(=O)O[C@]1(C(C)=O)CC[C@H]2[C@@H]3C[C@H](C)C4=CC(=O)CC[C@]4(C)[C@H]3CC[C@@]21C
active: [13] 15.8 µM
not listed: [1] | [2] | [3] | [15] | [16]
inactive: all other assays above

COc1cccc2c1C(=O)c1c(O)c3c(c(O)c1C2=O)C[C@@](O)(C(=O)CO)C[C@@H]3O[C@H]1C[C@H](N)[C@H](O)[C@H](C)O1
inactive: [5] | [6] | [7] | [16] | [12] | [14]
active: [15] 0.02 µM | [4] 0.0158 µM | [8] 0.251 µM | [9] 31.6 µM | [10] 3.16 µM | [11] 0.398 µM

Cc1c2oc3c(C)ccc(C(=O)N[C@@H]4C(=O)N[C@H](C(C)C)C(=O)N5CCC[C@H]5C(=O)N(C)CC(=O)N(C)[C@@H](C(C)C)C(=O)O[C@@H]4C)c3nc-2c(C(=O)N[C@@H]2C(=O)N[C@H](C(C)C)C(=O)N3CCC[C@H]3C(=O)N(C)CC(=O)N(C)[C@@H](C(C)C)C(=O)O[C@@H]2C)c(N)c1=O (I: T[dV]P[Sar][NMeV] / II: T[dV]P[Sar][NMeV]; ester I:1-I:C, II:1-II:C; linker I:N-II:N via Actinocin(9to1))
active: [15] 0.00398 µM | [8] 0.0158 µM | [9] 0.126 µM | [10] 0.00794 µM | [11] 0.0251 µM
inactive: [5] | [6] | [7] | [16] | [14]

Reference: PubChem BioAssay (NCATS)
